# Assay results: PMC4336329 (PLoS ONE, 2015)
# Out of some 310,000 compounds screened, about 14,000 (4.5%) showed an effect of 50% or more. Effects have a minus sign here. For the sample, strong results were picked, then their nearest neighbours and some compounds at random.
# Molecular target: human ether-à-go-go-related gene (hERG) potassium channel (human, UniProt Q12809)
# Assay: primary screen, population patch clamp on CHO cells stably expressing hERG; higher = less effect of the substance
# 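Further: peak tail current of the secondary pulse compared with the same well before compound.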
# Sequence of human ether-à-go-go-related gene (hERG) potassium channel (Q12809 whole entry, looked up): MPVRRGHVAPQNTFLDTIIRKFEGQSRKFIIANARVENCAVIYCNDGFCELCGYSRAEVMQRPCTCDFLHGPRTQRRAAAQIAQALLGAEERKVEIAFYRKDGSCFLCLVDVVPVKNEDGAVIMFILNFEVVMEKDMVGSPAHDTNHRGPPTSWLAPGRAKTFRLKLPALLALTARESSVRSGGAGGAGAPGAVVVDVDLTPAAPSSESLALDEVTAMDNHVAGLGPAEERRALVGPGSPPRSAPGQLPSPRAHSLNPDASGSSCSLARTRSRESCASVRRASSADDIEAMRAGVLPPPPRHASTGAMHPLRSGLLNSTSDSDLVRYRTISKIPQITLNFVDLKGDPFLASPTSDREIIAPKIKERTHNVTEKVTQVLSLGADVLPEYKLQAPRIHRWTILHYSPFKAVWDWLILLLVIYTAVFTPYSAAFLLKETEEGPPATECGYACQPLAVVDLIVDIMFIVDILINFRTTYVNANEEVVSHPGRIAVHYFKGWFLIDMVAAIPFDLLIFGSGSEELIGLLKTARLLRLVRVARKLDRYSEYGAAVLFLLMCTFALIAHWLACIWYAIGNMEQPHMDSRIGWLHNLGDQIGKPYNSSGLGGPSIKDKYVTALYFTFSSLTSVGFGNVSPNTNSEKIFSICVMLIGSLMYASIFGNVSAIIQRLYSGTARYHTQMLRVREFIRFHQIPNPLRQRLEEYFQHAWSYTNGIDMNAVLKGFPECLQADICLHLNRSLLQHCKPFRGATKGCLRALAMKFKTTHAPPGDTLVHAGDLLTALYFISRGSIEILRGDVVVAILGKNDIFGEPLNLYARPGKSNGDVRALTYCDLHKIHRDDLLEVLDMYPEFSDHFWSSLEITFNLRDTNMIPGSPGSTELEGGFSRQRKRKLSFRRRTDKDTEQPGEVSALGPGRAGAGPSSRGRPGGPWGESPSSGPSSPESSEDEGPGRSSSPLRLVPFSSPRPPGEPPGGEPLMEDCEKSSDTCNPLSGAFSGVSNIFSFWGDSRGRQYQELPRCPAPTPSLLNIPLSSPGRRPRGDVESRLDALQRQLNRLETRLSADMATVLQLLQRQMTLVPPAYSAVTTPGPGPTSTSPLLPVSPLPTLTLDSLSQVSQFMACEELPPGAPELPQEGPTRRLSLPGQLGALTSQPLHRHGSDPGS
row,Structure (SMILES),"hERG current change (%, negative = inhibition) at 10uM [%]"
1,CCOc1ccc(CNCCc2ccc3c(c2)OCO3)cc1,-77.2
2,CCOc1cc(/C=C(/C#N)c2nc3ccccc3[nH]2)ccc1OCc1ccc(C(=O)O)o1,3.75
3,CC1(C)CC2CC(C)(CN2C(=O)C23CCC(C)(C(=O)C2)C3(C)C)C1 (centres unmarked),-4.28
4,CCC(C)Nc1nc2c(c(=O)n(C)c(=O)n2C)n1Cc1ccc(Cl)cc1 (centres unmarked),-7.45
5,O=C(NC1CCC(O)CC1)c1cccc2cccnc12 (centres unmarked),7.2
6,CCCCN(CCCC)CCNC(=O)c1cn(C)c2ccc(S(=O)(=O)N(C)C3CCCCC3)cc2c1=O,-76.7
7,O=C(O)Cc1sc(Nc2ccc(F)cc2)nc1-c1cccs1,15.3
8,C=CCOc1nc2c(c(=O)n(C)c(=O)n2C)n1Cc1ccccc1Cl,-6.73
9,O=C(COc1ccccc1[N+](=O)[O-])N(Cc1ccco1)C1CCS(=O)(=O)C1 (centres unmarked),-6.3
10,CC(CCc1ccccc1)NC(=O)CNc1cccc([N+](=O)[O-])c1 (centres unmarked),-30.1
11,Cc1cccc(NC(=S)NC(C)C(c2cccs2)N2CCN(C)CC2)c1C (centres unmarked),-60.5
12,COc1ccccc1N1CCN(C(=O)c2sc3ncnc(N4CCN(c5ccccn5)CC4)c3c2C)CC1,-18.8
13,COc1ccc(C2=Nn3c(nnc3-c3ccncc3)SC2)cc1,-41.1
14,CN(CC1CCCN(CCc2ccc(F)cc2)C1)C(=O)CCC(N)=O (centres unmarked),-23.9
15,O=C(O)c1ccccc1C(=O)c1ccc2c(c1)N(Cc1cccc(F)c1)C(=O)CO2,-18.1
16,O=C(N/N=C/c1ccccc1O)C1CC(=O)N(c2ccc(Cl)cc2)C1 (centres unmarked),8.21
17,Cc1oc(-c2ccc(Cl)cc2)nc1CS(=O)CC(=O)NCCCN1CCOCC1 (centres unmarked),-3.95
18,CCn1cc([N+](=O)[O-])c(C(=O)NCc2ccc(Cl)cc2)n1,-6.18
19,CCOC(=O)c1c(-c2ccccc2)csc1NC(=O)c1cc(S(=O)(=O)N2CCOCC2)ccc1C,2.23
20,O=C(NCc1ccc(Cl)cc1)C1C2C=CC3(CN(Cc4cccnc4)C(=O)C13)O2 (centres unmarked),-7.1
21,C=C(C)C(=O)N1CC2(CC(c3cccc(NC(=O)/C=C\C=C/C)c3)=NO2)C[C@H]1C(N)=O (some centres unmarked),0.942
22,CCN(CC)S(=O)(=O)c1ccc(N2CCCC2)c(NC(=O)CC(C)(C)C)c1,-2.34

row,Structure (SMILES),"hERG current change (%, negative = inhibition) at 10uM [%]"
1,COc1cc(CCC(=O)N2CCN(c3ncccn3)CC2)cc(OC)c1OC,11.8
2,Fc1cccc(Cl)c1Cn1nnc2c(-n3ccnc3)ncnc21,0.152
3,COc1cccc(-c2nn(-c3ccccc3)cc2CN2CCCO2)c1,-5.81
4,CCS(=O)(=O)N1CCC(C(=O)OCC(=O)c2ccc(Br)cc2)CC1,3.45
5,CCN1CCN(C(=O)N2CCOCC2)CC1,15.5
6,Cc1cc(NS(=O)(=O)c2ccc(NC(=O)c3c(F)c(F)c(F)c(F)c3F)cc2)nc(C)n1,4.63
7,COc1ccc(-c2cc(COc3ccccc3)on2)cc1,36.1
8,COc1cc(N/C(N)=N/c2nc(C)cc(C)n2)cc(OC)c1,-49.8
9,CCOc1ccc(N2C(=O)CC(N3CCN(c4ccc([N+](=O)[O-])cc4)CC3)C2=O)cc1 (centres unmarked),-28.3
10,Cl.c1ccc(CN2C3=NCCCN3c3ccccc32)cc1,-57.5
11,CCOC(=O)c1c(C)n(C)c2ccc(O)c(CN3CCC(C)CC3)c12,-23.2
12,O=C(Cn1c(=O)n(Cc2ccco2)c(=O)c2ccccc21)NCC1CCCO1 (centres unmarked),2.5
13,COc1ccc(-c2nnc(NC(=O)C(C)C)o2)cc1,-3.15
14,CCOC(=O)c1ccc(NC(=O)CCCN2C(=O)NC3(CCCC3)C2=O)cc1,-3.62
15,COC(=O)[C@H]1Cc2c([nH]c3ccccc23)[C@H](c2ccccc2)N1,5.76
16,CCOC(=O)N1CCN(c2ncnc3scc(-c4ccccc4)c23)CC1,-32.6
17,CCC(C)NS(=O)(=O)c1ccc(F)c(C(=O)Nc2c(F)cc(F)cc2Br)c1 (centres unmarked),-60.8
18,Cc1cccn2c(=O)c3cc(C(=O)NCc4ccc(F)cc4)c(=N)n(CC4CCCO4)c3nc12 (centres unmarked),-74
19,CCC(NC(=O)c1ccccc1NC(=O)c1ccco1)C(=O)NNC(=O)c1ccc(OC)cc1 (centres unmarked),10.3
20,CC(=O)Nc1ccc(N(C(=O)Cc2c[nH]c3ccccc23)C(C(=O)NC2CCCCC2)c2ccco2)cc1 (centres unmarked),-13.1
21,COc1cc2c(C(=O)N3CCN(C)CC3)c(CSc3ccccc3)n(C)c2cc1Br,-74
22,Cc1ccccc1NC(=O)Cc1cn(C)c2ccccc12,15.1
